# High-throughput results (PubChem)
# Sampled rows, rich in hits. Any-hit rate of the full collection: about 1.5%.
# ANO1 activ = TMEM16A chloride channel activators or potentiators, primary screen, cell-based, HTS; B-score at 10 µM; HEK293 TMEM16A/YFP-H148Q/I152L, iodide quench fluorescence; stronger effect = lower value; 340,000 compounds, 0.3% hits;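 active = fluorescence-ratio B-score plate-corrected deviation score at least 3 library SD below zero, with starting fluorescence score within 5 deviations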;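 note: channel opened by trigger with iodide after compound preincubation; score built on the fluorescence ratio of max minus min over baseline; more negative score means more quench and so TMEM16A activation or potentiation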
# hiPSC survival = enhancers of single-cell hiPSC survival, primary screen, ATPlite luminescence; 100% = ROCK inhibitor wells, 0% = DMSO; survival enhancement, % at 20 µM; 360,000 compounds, 0.044% hits; in the data active = survival enhancement above about 18%;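 note: cells exposed to compounds for 16 hours before the ATP read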
# DAGLB inhibitor = DAGLB lipase inhibitors, primary screen, biochemical, fluorescence, HTS; 340,000 compounds, 0.059% hits; Diacylglycerol lipase-beta (Homo sapiens), Q8NCG7; HEK293T DAGLB membrane lysate, EnzChek fluorogenic substrate; inhibition, % at 5.17 µM; AID 504411, 2011; in the data active = inhibition above about 34%;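 note: 0% = enzyme with vehicle and 100% = wells lacking enzyme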
# Target sequence (Q8NCG7 whole entry, looked up): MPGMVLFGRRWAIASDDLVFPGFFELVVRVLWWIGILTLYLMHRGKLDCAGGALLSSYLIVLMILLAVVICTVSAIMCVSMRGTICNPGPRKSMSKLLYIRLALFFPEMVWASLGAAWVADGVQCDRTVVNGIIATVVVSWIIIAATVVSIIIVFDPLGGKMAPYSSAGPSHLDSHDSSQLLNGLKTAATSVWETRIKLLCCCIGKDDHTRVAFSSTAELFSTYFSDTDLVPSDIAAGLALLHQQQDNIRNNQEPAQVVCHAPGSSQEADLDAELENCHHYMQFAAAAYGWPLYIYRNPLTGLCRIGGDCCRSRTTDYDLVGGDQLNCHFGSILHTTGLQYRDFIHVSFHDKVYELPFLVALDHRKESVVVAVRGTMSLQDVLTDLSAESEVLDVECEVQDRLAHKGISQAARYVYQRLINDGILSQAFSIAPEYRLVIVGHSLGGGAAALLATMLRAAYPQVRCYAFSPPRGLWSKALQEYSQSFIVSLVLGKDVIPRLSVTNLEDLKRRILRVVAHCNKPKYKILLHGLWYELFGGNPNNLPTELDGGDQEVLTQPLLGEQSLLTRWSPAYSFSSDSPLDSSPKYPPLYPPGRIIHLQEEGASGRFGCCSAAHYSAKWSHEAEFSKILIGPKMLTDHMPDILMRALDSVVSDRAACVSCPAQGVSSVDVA
# ABCB6 inh 2 = ABCB6 transporter inhibitors, primary screen, K562-ABCB6 cells, flow cytometry, MLPCN library; ATP-binding cassette sub-family B member 6 (Homo sapiens), Q9NP58; K562-ABCB6 porphyrin accumulation, 1 h; stronger effect = lower value; fluorescence ratio to DMSO, % at 10 µM; 360,000 compounds, 0.19% hits; AID 602162, 2011;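 active = fluorescence ratio to DMSO below 75%, the collection mean minus 3 SD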;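 note: signal is porphyrin accumulated inside mitochondria; 100% equals median channel fluorescence of DMSO control wells; lower ratio means ABCB6 inhibition with less porphyrin fluorescence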
# ANO1 block = TMEM16A chloride channel inhibitors, primary screen, cell-based, HTS; HEK293 TMEM16A/YFP iodide influx fluorescence, ionomycin; normalized B-score (activity score, 25-100; higher = stronger inhibition) at 10 µM; 310,000 compounds, 1.2% hits; AID 588511, 2011;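 active = ratio plate-corrected score three or more library SD toward inhibition, starting fluorescence score within five deviations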;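 note: score derived from kinetic fluorescence span divided by baseline fluorescence per well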
# TMEM16A reconf = TMEM16A chloride channel inhibitors, confirmation, cell-based, re-confirmation; AID 652189, 2013; inhibition, % at 10 µM; 2,300 compounds, 39% hits; HEK293 TMEM16A/YFP-H148Q, iodide quench fluorescence; ionomycin added to raise cell calcium; shares compounds with ANO1 block;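 active = mean duplicate percent inhibition, scaled so buffer wells are 0 and the reference blocker 100, over three buffer SD above buffer mean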
# TMEM16A Ca cntr = calcium mobilization in TMEM16A/YFP HEK293 cells, confirmation, counter-screen for TMEM16A inhibitor project; shares compounds with ANO1 block; Fluo4 calcium mobilization; calcium response (% of ionomycin), % at 10 µM; 2,300 compounds, 2% hits; AID 652231, 2013;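 active = duplicate-averaged calcium signal over 20% of the ionomycin maximum, relative to buffer baseline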;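 note: each well's signal is peak minus trough fluorescence divided by its pre-addition baseline; 0% = buffer wells and 100% = ionomycin wells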
# YFP-HEK293 quench = iodide YFP quench changes in parental YFP-HEK293, counter-screen for TMEM16A inhibitor project, cell-based; YFP ratio F(max-min)/F0 at 10 µM; shares compounds with ANO1 block; 2,300 tested, under 10 active; ionomycin;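 active = yellow fluorescent protein signal ratio exceeding the buffer control mean by over 5 SD of those controls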;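 note: ratio is mean of duplicate wells from kinetic YFP trace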
# ClC-1 inh = ClC-1 chloride channel inhibition, selectivity assay for TMEM16A inhibitor project, cell-based, voltage-dependent ClC-1 | shares compounds with ANO1 block | CHO ClC-1-YFP, iodide influx fluorescence quench; iodide control reads 0, buffer control 100 | ratio percent, % at 10 µM | 2,300 tested, under 10 active | AID 652236, 2013;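 active = duplicate-mean ratio percent above the mean of iodide-only control wells, which defines zero, plus 5 of their SD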;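 note: higher percent means stronger block of ClC-1 iodide influx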
# * hit, by the source's call; i = inactive; / = not tested or not shown.
SMILES,ANO1 activ,hiPSC survival,DAGLB inhibitor,ABCB6 inh 2,ANO1 block,TMEM16A reconf,TMEM16A Ca cntr,YFP-HEK293 quench,ClC-1 inh
CCc1nc2ccc(C(=O)N3CCN(S(=O)(=O)CC)CC3)cn2c1N(CC)Cc1cccc(Br)c1,/,-1,/,89,/,/,/,/,/
O=C(O)c1cc(NC(=O)c2ccc(Cl)c([N+](=O)[O-])c2)cc(C(=O)O)c1,i,-1,0,102,i,/,/,/,/
CSc1cccc(NC(=O)C2C3C=CC4(O3)C2C(=O)N(CCN2CCOCC2)C4C(=O)NC2CCCCC2)c1 (stereo unspecified),i,1,-1,95,i,/,/,/,/
CC1(C(=O)NS(=O)(=O)c2ccc(Cl)cc2)CCN1C(=O)Cc1ccc(-c2ccccc2)cc1 (stereo unspecified),/,-1,/,93,/,/,/,/,/
COc1ccc(NC(=S)NC(NC(=O)c2cccc(Cl)c2)C(Cl)(Cl)Cl)c([N+](=O)[O-])c1 (stereo unspecified),i,2,5,100,25*,i,i,-1.2,-12
CN1c2ccccc2C(O)=C(C(=S)Nc2ccc(Cl)cc2)S1(=O)=O,i,0,13,93,100*,20%*,i,-0.92,-8
COc1cccc(CN2C(=O)C(C)N(C(=O)c3ccccc3)c3ccccc32)c1 (stereo unspecified),i,-1,2,97,25*,17%*,i,-0.86,-14
Cc1nc2c(C(=O)NCc3ccc4c(c3)OCO4)cnn2c(C)c1Cc1ccc(F)cc1Cl,i,-1,-1,97,i,/,/,/,/
CCCc1cc(Nc2cccc(OC)c2)n2ncnc2n1,i,-2,-1,103,100*,i,i,-1,-7
CN1/C(=C\C(=O)Nc2ccc(Cl)cc2)C(C)(C)c2ccccc21,i,-1,-3,114,25*,i,i,-1.3,-10
COc1ccc(N2CC(O)=C(c3n(C)c4ccccc4[n+]3C)C2=N)cc1,i,-1,1,94,25*,i,i,-1.1,-4
CCCCN(Cc1cc2cc(OC)ccc2[nH]c1=O)S(=O)(=O)c1ccc(C)cc1,i,9,-1,103,25*,29%*,i,-0.64,-18
CCN(CC(=O)NCc1ccc2c(c1)OCO2)S(=O)(=O)c1ccc(F)cc1,i,1,-4,96,i,/,/,/,/
Cc1ccccc1C(=O)NN1CC(C(=O)OCc2ccc(Cl)c(Cl)c2)CC1=O (stereo unspecified),i,0,-2,106,i,/,/,/,/
CC(C)(C)NC(=O)Cn1c(SCC(N)=O)nc2ccccc21,i,0,0,95,100*,i,i,-1.1,-8
Cc1ccc(C(=O)O/N=C/c2c(N3CCOCC3)n(C)c3ccccc23)cc1,i,0,1,92,i,/,/,/,/
COC(=O)c1ccc(COc2cccc3c2CCN(Cc2cccc(C)c2)C3=O)o1,i,0,-7,99,25*,19%*,i,-1.2,-4
CC(C)(C)NC(=O)C(c1ccc(O)cc1)N(C(=O)CCC(=O)Nc1ccccn1)c1ccc(F)cc1 (stereo unspecified),i,0,-2,98,i,/,/,/,/
C#CCN(C[C@H]1[C@H](OC(=O)NC2CCCC2)[C@H](OC(=O)NC2CCCC2)C[C@@H](C(=O)OC)[C@H]1C(=O)OC)S(=O)(=O)c1ccc(C)cc1,/,-3,2,98,/,/,/,/,/
